# Source: PubChem (Bradner/Qi Labs at DFCI)
# CBX7 AlphaScr – CBX7 chromodomain binding inhibitors, primary screen, biochemical, AlphaScreen; Chromobox protein homolog 7 (Homo sapiens), O95931; AlphaScreen His6-CBX7 / biotin-H3K27me3 peptide binding; active compounds read low; normalised signal (fraction of DMSO) (no concentration beside the values); hit rate 1.1% among 66,000; AID 1224903, 2016; in the data active = normalised signal below about 0.5
# Target sequence (O95931 whole entry, looked up): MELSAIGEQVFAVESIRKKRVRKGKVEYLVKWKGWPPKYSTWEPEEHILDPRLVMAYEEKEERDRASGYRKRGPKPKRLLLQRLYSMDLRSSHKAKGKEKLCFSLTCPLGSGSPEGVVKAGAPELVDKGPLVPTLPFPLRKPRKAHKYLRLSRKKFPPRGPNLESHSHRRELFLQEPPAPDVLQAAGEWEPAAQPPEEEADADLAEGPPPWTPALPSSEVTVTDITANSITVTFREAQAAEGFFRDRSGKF
# Numbers stand for hits; 0 = inactive. The entries come from a sample that favours hits as a whole.
SMILES,CBX7 AlphaScr
CCCN1CCN(C(=O)C2CCCN(c3nc4ccc(OCC)cc4s3)C2)CC1 (stereo not drawn),0.29
CCc1ccccc1N(C)S(=O)(=O)c1ccc2[nH]cc(C(=O)NC3CCCC3)c(=O)c2c1,0
CC(C)c1ccc(Nc2cc(C(=O)O)c3ccccc3n2)cc1,0
COc1ccc(-c2nc(-c3cccc4ccccc34)[nH]c2-c2ccc(OC)cc2)cc1,0
COC(=O)c1ccc(C(=O)NCCc2c(C)[nH]c3ccc(OC)cc23)cc1,0
CCOC(=O)c1cnc2c(OC)cccc2c1N1CCC(C)CC1,0
COc1cccc(-n2ccnc2SCC(=O)Nc2cccc(C(F)(F)F)c2)c1,0
COc1ccc(NC(=O)CC2Sc3ccccc3NC2=O)cc1OC (stereo not drawn),0
Cn1c(SCC(=O)Nc2ccc(Cl)c(Cl)c2)nnc1-c1c[nH]c2ccccc12,0
CCOC(=O)c1cnc2c(C)cccc2c1Nc1ccc(C)c(C)c1,0
CC1CCC(NC(=O)Cn2nc(-c3ccccc3)c3cc(Cl)ccc32)CC1 (stereo not drawn),0
CCCCN(CCCC)CC(O)CN(c1ccccc1OC)S(=O)(=O)c1ccc(C)cc1 (stereo not drawn),0
Cc1ccc(-c2nnc(Nc3ccc(S(=O)(=O)Nc4nccs4)cc3)c3ccccc23)cc1,0.36
COC(=O)c1ccc2nc(C)cc(Nc3cccc(C(=O)O)c3)c2c1,0
CCOC(=O)c1cnc2ccc(OC)cc2c1Nc1ccc(C)cc1,0
O=C(c1n[nH]c(=O)c2ccccc12)N1CCN(c2ccccn2)CC1,0
CC1NC(=O)NC1CCCCCC(=O)OCC(=O)c1ccccc1 (stereo not drawn),0.159
Cc1cc(N2CCN(C)CC2)nc2ccc(NC(=O)CCC(=O)NCCN(C)C)cc12,0
CC(=O)N1CCc2cc(S(=O)(=O)NCCC(=O)N3CCN(c4cccc(C)c4)C(C)C3)ccc21 (stereo not drawn),0
Cc1ccccc1Cn1c(CNC(=O)Cc2ccccc2)nc2ccccc21,0
CCCC(=O)Nc1ccc(Cl)c(-c2nc3ncccc3o2)c1,0
Cc1ccc2nsnc2c1NC(=O)c1ncn[nH]1,0.45
Cc1ccc(N2C(=O)C3C(C2=O)C2(C)C=CC3(C)O2)c(C)c1 (stereo not drawn),0
COc1cccc(NC(=O)C2CCN(S(=O)(=O)c3cnc[nH]3)CC2)c1,0
COc1cc(-c2nc3sc4c(c3c(=O)[nH]2)CCCC4)ccc1OCCOc1cc(C)ccc1C(C)C,0
SMILES,CBX7 AlphaScr
O=C(Nc1nc(-c2ccccn2)cs1)c1ccc(N2C(=O)CCC2=O)cc1,0.071
NS(=O)(=O)c1ccc(NC(=O)c2cc(-c3ccc(Br)s3)nc3ccccc23)cc1,0
O=C(CSc1nccn1-c1ccc(Cl)cc1)Nc1cccc(F)c1,0
COc1ccc(S(=O)(=O)Nc2ccccc2Cl)c2cccnc12,0
CCN(CC)S(=O)(=O)c1ccc(C(=O)Nc2nnc(C(C)C)s2)cc1,0
COC(=O)c1c[nH]n2c(NC3CCC(C)CC3)c(-c3ccc(Cl)cc3)nc12 (stereo not drawn),0.33
CC(NS(=O)(=O)c1ccc2c(c1)CCN2C(=O)CCC(=O)O)c1ccccc1 (stereo not drawn),0
CCCN1CCCc2cc(CN(CCCN3CCOCC3)C(=O)Nc3ccc(OCC)cc3)ccc21,0
Cc1ccc(OCc2nc(C#N)c(N3CCCCCC3)o2)cc1,0.4
CCOc1ccc(-c2cc(C(=O)NCCCN3CCCCCC3)c3ccccc3n2)cc1,0
O=C(c1ccccc1)c1cnc(Nc2nc3ccccc3s2)nc1-c1ccccc1,0
Fc1ccc(-c2cc(-c3ccccc3)nc3ncnn23)cc1,0
COc1ccc(CN2CC(C(=O)NCc3ccccn3)CC2=O)cc1 (stereo not drawn),0.367
CCOC(=O)c1cnc2ccc(C)cc2c1Nc1ccc(N(C)C)cc1,0.38
Clc1ccccc1-c1nc(NCc2ccccc2)nc2ccc(Br)cc12,0
N#Cc1nc(-c2ccc(F)cc2)oc1N1CCCCCC1,0
O=C(CSc1nnnn1-c1ccccc1)Nc1ncccn1,0.13
Cc1ccc(Nc2c(-c3ccccn3)nc3cc(C)ccn23)cc1,0.00096
O=C(NCCN1CCOCC1)c1cc(Sc2ccccc2C(F)(F)F)nc2ccccc12,0
CCCC1CCC(c2nc(-c3ccc(Cl)cc3)no2)CC1 (stereo not drawn),0
CC(C)c1ccc(CNc2ccc3oc(-c4ccccc4)nc3c2)cc1,0
Cc1ccc(CNC(=O)CCc2c(C)nc3cc(-c4ccccc4)nn3c2C)cc1,0
c1ccc(-c2nnc3sc(-c4ccccn4)nn23)cc1,0
c1ccc(-c2csc(Nc3ccccn3)n2)cc1,0
Cc1ccc2nc(-c3cccc(NC(=O)c4cc5ccccc5o4)c3)oc2c1,0
SMILES,CBX7 AlphaScr
Cc1cc(N2C(=O)c3ccc(Oc4ccc(N)cc4)cc3C2=O)no1,0
COc1ccc(-c2noc(-c3ccc(Br)cc3)n2)cc1OC,0
CCc1nnc(NC(=O)c2ccc(S(=O)(=O)N(C)c3ccccc3)cc2)o1,0
Cc1ccc(C2=NN(CCC(=O)NCCc3ccc(Cl)cc3)C(=O)CC2)cc1,0
CCc1cc2c(oc(=O)c3ccccc32)c(CN2CCN(C)CC2)c1O,0.345
CCC(C)NC(=O)C1CCN(S(=O)(=O)c2cnc[nH]2)CC1 (stereo not drawn),0
Cc1cccc(NC(=O)CN(C)S(=O)(=O)c2ccc3c(c2)n(C)c(=O)c(=O)n3C)c1,0
CCCCN(CCCC)S(=O)(=O)c1ccc2oc(C(=O)Nc3ccc(F)cc3)c(C)c2c1,0
COc1cccc(N2C(=O)CC(N3CCN(c4ccccn4)CC3)C2=O)c1 (stereo not drawn),0
Cc1ccc(-c2nnc(N3CCOCC3)c3ccccc23)cc1S(=O)(=O)NCc1nc2ccccc2[nH]1,0
CC(C)c1ccc(Nc2c(-c3ccccn3)nc3ccccn23)cc1,0.211
OC(COc1ccccc1Cl)Cn1cnc2ccccc21 (stereo not drawn),0.25
CCCCN(C)S(=O)(=O)c1ccc(C(=O)Nc2nc(-c3ccccn3)cs2)cc1,0.098
O=C(CCNC(=O)Cn1ccc2ccccc2c1=O)NCCN1CCOCC1,0
CCCCOc1ccc(C(=O)Nc2nc3c(s2)C(=O)CC(C)(C)C3)cc1,0
O=C(c1cccc(S(=O)(=O)N2CCCCCC2)c1)N1CCc2ccccc21,0
Cc1c(Cl)cccc1NC(=O)C1=CCN(S(=O)(=O)c2ccccc2)CC1,0
Cc1ccc(S(=O)(=O)Nc2ccc3c(c2)ncn3C(C)(C)C)cc1,0
CCOC(=O)c1cnc2ccc(OCC)cc2c1N1CCCC1,0
O=C(CN1CCCCC1)Nc1c2c(nc3ccccc13)N(c1cccc(Cl)c1)CC2,0
COC(CN1C(=O)Cn2cccc2C1C(=O)NC1CCC(C)CC1)OC (stereo not drawn),0
CCCCCn1c(=O)[nH]c2cc(C(=O)NCc3ccccn3)ccc2c1=O,0.11
O=C(Nc1ccc2oc(-c3ccncc3)nc2c1)c1ccc(-c2ccc(F)cc2)o1,0.41
Cc1ccccc1NCc1nc2ccccc2n1C,0
CCC1CCCCN1S(=O)(=O)c1ccc(C(=O)Nc2nnc(C)o2)cc1 (stereo not drawn),0.094
SMILES,CBX7 AlphaScr
Cc1ccc(-n2c3c(cc(C(=O)Nc4ccc(Cl)cc4)c2=O)C(=O)CC(C)(C)C3)cc1,0
Cc1cccc(C)c1Nc1c(-c2ccsc2)nc2ncccn12,0
Cc1cc2ncn(CC(O)COc3ccc(C(C)C)cc3)c2cc1C (stereo not drawn),0
CCCn1cnc2cc(NCc3cccc(OC)c3)ccc21,0
c1ccc(CC2CCN(c3nc(-c4ccncc4)nc4ccccc34)CC2)cc1,0
CCN1CCCc2cc(CN(CCN3CCOCC3)C(=O)Nc3ccc(Cl)cc3)ccc21,0
CC(=O)Nc1ccc(Oc2cc([N+](=O)[O-])cc3c2C(=O)Nc2ccccc2O3)cc1,0
Cc1ccc(C)c(-c2[nH]c(-c3ccc(C(=O)O)cc3)nc2-c2ccccc2)c1,0
